Measurements: PubChem BioAssay AID1304 (The Scripps Research Institute Molecular Screening Center, 2008)
About 800 (0.36%) of roughly 220,000 compounds were called active. No stated cut-off is given here; in the data, active means activation above about 33% (passing the limit was not always enough); inactive means the rest. The entries come from a sample that favours actives as a whole.

Target: Neuropeptide Y receptor type 1 (Homo sapiens) (UniProt P25929)
Test: activation enhancers of human NPY-Y1 – cell-based, primary screen (AID 1304);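 further: cells stimulated with NPY at EC10 then isoproterenol at EC100; 0% = low agonist plus stimulus and 100% = saturating agonist plus stimulus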
Conditions: NPY-Y1 expressing cells, potentiator/agonist activation; at 3.6 µM; stronger effect = higher value

Neuropeptide Y receptor type 1 (Homo sapiens), sequence (P25929 whole entry, looked up): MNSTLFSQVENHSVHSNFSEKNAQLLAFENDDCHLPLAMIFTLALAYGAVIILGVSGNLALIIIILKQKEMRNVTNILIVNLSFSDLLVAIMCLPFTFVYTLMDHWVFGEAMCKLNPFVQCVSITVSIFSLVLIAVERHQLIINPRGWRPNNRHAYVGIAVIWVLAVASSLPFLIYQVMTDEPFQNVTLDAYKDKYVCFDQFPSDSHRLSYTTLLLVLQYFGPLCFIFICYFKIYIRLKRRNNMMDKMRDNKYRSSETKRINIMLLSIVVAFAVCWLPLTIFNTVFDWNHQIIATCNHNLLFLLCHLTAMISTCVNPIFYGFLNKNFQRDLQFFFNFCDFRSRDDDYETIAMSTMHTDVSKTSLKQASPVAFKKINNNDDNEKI

| Compound | activation |
| --- | --- |
| O=C(Cc1cccc2ccccc12)NNC(=O)Nc1ccc(Cl)cc1 | 5.16% (inactive) |
| CCCCCCCCCCCCN1C(=O)CSC1c1cccnc1 (configuration not stated) | 5.01% (inactive) |
| CCC(=O)N1c2ccccc2NC2=C(C(=O)CCC2)C1c1ccco1 (configuration not stated) | 19.7% (inactive) |
| Cn1nc(C(F)(F)F)cc1C(=O)O | -6.07% (inactive) |
| C/C(=N\NC(=O)c1ccc(CSc2nc(C)cc(C)n2)cc1)C1CCCCC1 | 1.93% (inactive) |
| O=C(Nc1ccc2c(c1)CCC2)c1cccc(S(=O)(=O)Nc2ccccc2Cl)c1 | 54.9% (active) |
| CC(C)(C)C(=O)NNC(=O)c1ccc(Oc2cc(Cl)cc(Cl)c2)o1 | -7.64% (inactive) |
| Cc1cc([N+](=O)[O-])c(NC2CCCCC2)c([N+](=O)[O-])c1 | -19.9% (inactive) |
| CCCc1nc2oc3c(=O)[nH]cnc3c2c2c1COC(C)(C)C2 | 8.17% (inactive) |
| Cc1nnc(SCC2=C(C(=O)O)N3C(=O)C(NC(=O)Cn4nc(C)c(Cl)c4C)C3SC2)s1 (configuration not stated) | -9.62% (inactive) |
| CCOc1ncccc1C(=O)N(C)CC(=O)Nc1ccc(F)cc1 | -13.4% (inactive) |
| O=S(=O)(Nc1ccccn1)c1cccc(S(=O)(=O)c2ccc(Cl)cc2)c1 | -10.4% (inactive) |
| Cc1coc2c(O)cc3c(c12)OC1(N2CCCCC2)C(=O)NCCCC31 (configuration not stated) | 90.8% (active) |
| CCS(=O)(=O)N1CCN(C(=O)c2cccs2)CC1 | 3.05% (inactive) |
| Cc1cccc(OCC(O)CN2CCN(CCN3C(=O)c4cccc5cccc(c45)C3=O)CC2)c1C (configuration not stated) | 38.1% (active) |
| Nc1nc(SCc2ccc([N+](=O)[O-])cc2)c2ncn(C3OC(CO)C(O)C3O)c2n1 (configuration not stated) | -25.4% (inactive) |
| Cc1ccccc1Nc1c(-c2ccccc2)nc2ncccn12 | 46.3% (inactive) |
| CCOC(=O)c1ccc(NC(=O)C2CC(=O)Nc3nc4ccccc4n32)cc1 (configuration not stated) | 2.63% (inactive) |
| NC(=O)CC[C@@H]1NC(=O)[C@H](CO)NC(=O)c2cc([N+](=O)[O-])cc(I)c2NCC[C@@H](C(N)=O)NC1=O | -22.3% (inactive) |
| Cc1ccc(C(=O)N2CCN(C(=O)N3CCOCC3)CC2)cc1 | -5.88% (inactive) |
| CCOC(=O)c1c(C)nc2c(c1C)c(=O)oc1ccccc12 | -22% (inactive) |
| COc1ccccc1N(C)S(=O)(=O)c1ccc(Cl)c(C(=O)N2CCC(C(N)=O)CC2)c1 | 29.7% (inactive) |
| Cc1ccc(C(=O)Nc2nnc(-c3cccs3)s2)cc1C | 19.3% (inactive) |
| Nc1nc(O)c(CC(=O)O)s1 | -3.67% (inactive) |
| CCOc1ccc(/C=N/OCC(=O)NCc2cccs2)cc1 | -0.95% (inactive) |
| O=C(NC(=S)N1CCc2ccccc21)c1ccco1 | 5.18% (inactive) |
| O=[N+]([O-])c1cc(Cl)cc(/C=N/NC(=S)Nc2cc(S(=O)(=O)N3CCOCC3)ccc2Cl)c1O | 77.5% (active) |
